TDP1 cell CPT – DT40-hTDP1 cell growth loss with CPT; chicken DT40 Tdp1-/-;hTDP1 cells + 20 nM CPT, ATP luminescence, 48 h; AID 686979; Potency, µM (highest dose often 46.2 µM), for the others: at the highest dose activity change, negative = growth inhibition, actives largely listed as inhibitors; 12% of 420,000 active; note: potency is the fitted concentration of half-maximal effect; nearly all actives have a fitted effect of over 55% in size
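Cell growth measured by CellTiter-Glo luminescence after a minimum 48 h, 37 C compound exposure with 20 nM CPT in Tdp1-knockout DT40 cells stably expressing hTDP1, seeded 400/well; qHTS titration format.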
HT1080 IDH1KD tx – toxicity to HT-1080 IDH1 knockdown cells (counter line); AID 686971; 2% of 360,000 active; Potency, µM (series often up to 46.1 µM), inactives show at the top dose activity, negative = toxicity, most hits filed as cytotoxic; HT-1080 IDH1 knockdown viability, ATP luminescence, 48 h;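 note: potency is the fitted concentration of half-maximal effect; 0% = DMSO wells and -100% = cell-free medium wells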
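IDH1KD HT-1080 cells, 750/well, RPMI + 5% FBS; compound pinned after 2 h settling; 48 h, 37 °C; CellTiter-Glo luminescence; % activity normalised to DMSO and no-cell wells; curves fitted, classed by r2 and efficacy.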
12-LOX inh – blocks human arachidonate 12S-lipoxygenase; Potency, µM (titrated, usually from 108 µM), without a hit: at the highest dose activity change, negative = inhibition, actives largely listed as inhibitors; purified 12hLO, xylenol orange hydroperoxide absorbance; 1.1% of 580,000 active; AID 1671190; note: potency is the fitted concentration of half-maximal effect
Target sequence (P18054 whole entry, looked up): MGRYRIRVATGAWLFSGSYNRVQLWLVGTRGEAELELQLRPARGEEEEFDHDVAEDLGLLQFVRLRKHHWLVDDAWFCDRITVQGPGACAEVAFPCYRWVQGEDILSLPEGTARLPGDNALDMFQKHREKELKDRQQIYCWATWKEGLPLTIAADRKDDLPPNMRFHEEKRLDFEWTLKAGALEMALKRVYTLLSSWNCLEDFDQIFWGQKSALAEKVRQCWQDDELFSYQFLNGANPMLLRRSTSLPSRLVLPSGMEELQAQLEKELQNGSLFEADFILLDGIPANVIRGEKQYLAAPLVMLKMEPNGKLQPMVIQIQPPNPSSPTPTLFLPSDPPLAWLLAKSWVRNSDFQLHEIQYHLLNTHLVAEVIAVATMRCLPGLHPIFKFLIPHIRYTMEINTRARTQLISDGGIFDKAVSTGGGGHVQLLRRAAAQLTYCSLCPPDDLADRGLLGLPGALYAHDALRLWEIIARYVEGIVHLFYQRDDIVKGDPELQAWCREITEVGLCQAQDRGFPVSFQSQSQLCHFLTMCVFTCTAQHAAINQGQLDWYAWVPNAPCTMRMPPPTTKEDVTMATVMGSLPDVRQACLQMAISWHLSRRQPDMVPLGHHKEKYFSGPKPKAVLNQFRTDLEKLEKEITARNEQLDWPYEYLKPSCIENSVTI
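Purified human 12hLO (150 nM final) in 25 mM Hepes, 0.01% Triton X-100, pH 7.0 was preincubated 15 min at room temperature with compound. Then 40 uM arachidonic acid was added, 30 min. Hydroperoxide was read by Fe-XO absorbance ratio 573/405 nm.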
DT40 TDP1 no CPT – qHTS for Inhibitors of human tyrosyl-DNA phosphodiesterase 1 (TDP1): qHTS in cells in absence of CPT; DT40 Tdp1-/- hTDP1 cells, no CPT, ATP luminescence, 48 h; 15% of 420,000 active; Potency, µM (doses to about 46.2 µM), without a hit: top-dose activity change, negative = growth inhibition, actives largely listed as inhibitors; note: potency is the fitted concentration of half-maximal effect; nearly all actives have a fitted effect of over 55% in size
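Cells were dispensed at 400 per well, compounds added by pin tool, plates incubated ≥48 hr at 37 °C, then CellTiter-Glo added for 30 min at room temperature before luminescence reading. Line: DT40 Tdp1-/- complemented with hTDP1; camptothecin omitted.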
IL-1B inflam inh – inhibitors of inflammasome signaling (IL-1 beta secretion) | THP-1 LPS/ATP IL-1B secretion, AlphaLISA, 16 h; active compounds read low | activity change, % at 57.5 µM | 4.7% of 360,000 active | AID 743279; in the data active = activity change below about -50%; inconclusive = mostly about -30% to -49%
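Secreted IL-1B measured by AlphaLISA bead assay after 16 h compound exposure of THP-1 cells; compounds (final up to 57.5 uM) added 1 h before LPS (250 ng/mL) and ATP (1.25 mM) stimulation; lower signal means less secretion.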
HT1080NT lethal – kills 2HG-producing HT-1080-NT fibrosarcoma cells. 1.6% of 360,000 active. HT-1080-NT fibrosarcoma viability, CellTiter-Glo ATP luminescence, 48 h. Potency, µM (series often up to 46.1 µM), inactives show top-dose activity, negative = less viability, hits mostly cytotoxic;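 note: NT is the 2HG producing partner of a matched IDH1 knockdown line; potency is the fitted concentration of half-maximal effect; 0% = DMSO-treated cells and -100% = media-only wells without cells; nearly all actives have a fitted effect of over 55% in size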
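Read-out is CellTiter-Glo luminescence after 10 minutes at room temperature, following 48 hours' compound treatment of HT-1080-NT cells (750 cells/well, RPMI, 5% FBS, 37 degrees C).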
Active calls of the source: *; ! = a repeat was not active; [ ] = dose if it differs, or a comment. This excerpt belongs to a sample that is enriched for hits. Unless noted, calls come from the whole dose curve; as a rule, active = well fitted curve in the direction sought with a large enough effect; inconclusive = small, poorly fitted or top-dose-only effect, or another doubt; inactive = no such curve, though single readings can be large; an effect the other way counts as inactive or inconclusive. Unless noted, % is set by controls: 0 for no effect and ±100 for the full control effect.

How did COc1cccc(NC(=O)CSCn2nnc3c(=O)[nH]c(Cc4ccc(F)cc4)nc32)c1 do in these assays?
TDP1 cell CPT: -22%; 12-LOX inh: 4%; DT40 TDP1 no CPT: 4.1µM*

What do the screens show for `C(C#CCCCCCCCCC[n+]1ccccc1)#CCCCCCCCCC[n+]1ccccc1`?
TDP1 cell CPT: 3.3µM*; HT1080 IDH1KD tx: 7.3µM*; DT40 TDP1 no CPT: 3.3µM*; IL-1B inflam inh: -95*; HT1080NT lethal: 8.2µM*

How did CNC(=S)N/N=C/c1cc(C)ccc1C do in these assays?
TDP1 cell CPT: inconclusive; HT1080 IDH1KD tx: 0%; 12-LOX inh: inconclusive; DT40 TDP1 no CPT: inconclusive; IL-1B inflam inh: -12; HT1080NT lethal: 12%

What do the screens show for `O=[N+]([O-])c1ccc2nc[nH]c2c1`?
TDP1 cell CPT: 0%; HT1080 IDH1KD tx: 1%; 12-LOX inh: 1%; DT40 TDP1 no CPT: -20%; IL-1B inflam inh: -10; HT1080NT lethal: 0%

What do the screens show for `O=C(NC1CCCC1)C1CCCN(c2ncnc3nc[nH]c23)C1` (stereo unspecified)?
12-LOX inh: 1%

What do the screens show for `CCCCn1c(=O)[nH]c(=O)c2c(C(=O)OCC)cc(-c3ccccn3)nc21`?
12-LOX inh: -19%

What do the screens show for `CC(=O)OCC=C1CCC2C3CCC4=CC(=O)CCC4(C)C3C(O)CC12C` (stereo unspecified)?
TDP1 cell CPT: 12µM*; HT1080 IDH1KD tx: -4%; 12-LOX inh: 3%; DT40 TDP1 no CPT: 12µM*; IL-1B inflam inh: -7; HT1080NT lethal: 3%

What do the screens show for `NC(=O)C(Sc1ccc2ccccc2c1)c1ccccc1` (stereo unspecified)?
12-LOX inh: 14%

How did CCOCN(C(=O)Cn1cnc2ccccc21)c1c(C)cccc1CC do in these assays?
TDP1 cell CPT: 21µM*; HT1080 IDH1KD tx: -10%; 12-LOX inh: -8%; DT40 TDP1 no CPT: 23µM*; IL-1B inflam inh: 24; HT1080NT lethal: -11%

How did Cc1nc(Nc2ncc(C(=O)Nc3c(C)cccc3Cl)s2)cc(N2CCN(CCO)CC2)n1 do in these assays?
TDP1 cell CPT: 2.1µM*; 12-LOX inh: inconclusive; DT40 TDP1 no CPT: 2.4µM*

Results for COc1cccc2cc(C(=O)Nc3ccccc3OC(F)F)c(=O)oc12 ?
12-LOX inh: -19%

What do the screens show for `O=C(c1ccc2c(=O)n(Cc3ccco3)c(=S)[nH]c2c1)N1CCN(Cc2ccc3c(c2)OCO3)CC1`?
TDP1 cell CPT: 14µM*; HT1080 IDH1KD tx: -11%; DT40 TDP1 no CPT: 11µM*; HT1080NT lethal: -10%

Results for CN(C)C(=O)CO ?
12-LOX inh: 2%

Results for CN(Cc1ccccc1)C(=O)CNC(=O)Nc1ccccc1 ?
12-LOX inh: -21%

How did NC(=S)NNC(=O)Nc1cccc(Cl)c1 do in these assays?
TDP1 cell CPT: -4%; HT1080 IDH1KD tx: 16%; 12-LOX inh: -26%; DT40 TDP1 no CPT: 0%; IL-1B inflam inh: 1; HT1080NT lethal: 18%

Results for O=C(O)c1[nH]c2ccccc2c1C(c1ccccc1)c1c(C(=O)O)[nH]c2ccccc12 ?
TDP1 cell CPT: 18%; HT1080 IDH1KD tx: -1%; 12-LOX inh: 6%; DT40 TDP1 no CPT: 22%; IL-1B inflam inh: 36; HT1080NT lethal: 2%

What do the screens show for `COc1ccccc1-c1ccc2ncnc(N3CCN(C)CC3)c2c1`?
TDP1 cell CPT: 9.2µM*; 12-LOX inh: -14%; DT40 TDP1 no CPT: 7.3µM*

What do the screens show for `O/N=C1\CCCCC1c1nccc2ccccc12` (stereo unspecified)?
12-LOX inh: 6%

How did c1ccc(NCc2cccs2)cc1 do in these assays?
12-LOX inh: -18%

Results for Cc1cc(NCCCN)nc(-c2ccccc2O)n1 ?
TDP1 cell CPT: inconclusive; HT1080 IDH1KD tx: -17%; 12-LOX inh: 0%; DT40 TDP1 no CPT: inconclusive; IL-1B inflam inh: -62*; HT1080NT lethal: -21%

How did O=S(=O)(c1ccc(Cl)cc1)c1nnn2c1nc(NCc1cccs1)c1sccc12 do in these assays?
TDP1 cell CPT: inconclusive; 12-LOX inh: 0%; DT40 TDP1 no CPT: 23µM*

Results for CC(=O)c1cccc(NC(=O)C(C)Oc2ccc3c(C)cc(=O)oc3c2)c1 (stereo unspecified) ?
12-LOX inh: 12%

What do the screens show for `Cc1ccc(Sc2ccc(NC(=O)c3cccc4ccccc34)cc2)c(C)c1`?
12-LOX inh: -25%

What do the screens show for `Cc1cc(C)c2oc(-c3ccc(C)c(NC(=S)NC(=O)/C=C/c4ccco4)c3)nc2c1`?
TDP1 cell CPT: inconclusive; HT1080 IDH1KD tx: 0%; 12-LOX inh: inconclusive; DT40 TDP1 no CPT: inconclusive; IL-1B inflam inh: 14; HT1080NT lethal: 3%

Results for Cc1ccc(C(=O)Cn2c(N3CCOCC3)nc3c2c(=O)n(C)c(=O)n3C)cc1 ?
TDP1 cell CPT: -12%; HT1080 IDH1KD tx: 2%[9.24 µM]; 12-LOX inh: 1%; DT40 TDP1 no CPT: -13%; IL-1B inflam inh: 33; HT1080NT lethal: 0%

How did Cc1ccc(C(CNC(=O)c2cccs2)N2CCCCC2)o1 (stereo unspecified) do in these assays?
12-LOX inh: 7%

Results for O=C(COC(=O)CC(c1ccccc1)c1ccccc1)NCc1ccc(Cl)cc1 ?
TDP1 cell CPT: -27%; HT1080 IDH1KD tx: -2%; 12-LOX inh: -12%; DT40 TDP1 no CPT: -8%; IL-1B inflam inh: -71*; HT1080NT lethal: -1%

How did Cc1cc(C)cc(N2C(N)=NC(N)=NC2c2ccccc2F)c1 (stereo unspecified) do in these assays?
TDP1 cell CPT: inconclusive; HT1080 IDH1KD tx: inconclusive; 12-LOX inh: 0%; DT40 TDP1 no CPT: 0.65µM*; IL-1B inflam inh: -28; HT1080NT lethal: -7%

Results for Cc1ccc(Cl)cc1Nc1nn2c(=O)c3ccc(C(=O)NC4CCCCC4)cc3nc2s1 ?
TDP1 cell CPT: -19%; 12-LOX inh: -5%; DT40 TDP1 no CPT: -28%

How did CCC(Sc1ncnc2sc3c(c12)CCCC3)C(=O)OCC(C)C (stereo unspecified) do in these assays?
TDP1 cell CPT: 26µM*; 12-LOX inh: -11%; DT40 TDP1 no CPT: inconclusive

Results for O=C(NCCc1ccc(Cl)cc1)c1nc(-c2cccc(C(F)(F)F)c2)c2cnccn12 ?
12-LOX inh: 26%

Source: PubChem (National Center for Advancing Translational Sciences (NCATS))
